# Experimental data: PubChem BioAssay (NCATS)
# Unmarked numbers belong to inactive results. Active and inactive are the calls of the source. Calls come from the whole dose curve; as a rule, active = well fitted curve in the direction sought with a large enough effect; inconclusive = small, poorly fitted or top-dose-only effect, or another doubt; inactive = no such curve, though single readings can be large or run the other way.
# Molecular target: T1, Hexokinase-4 (Homo sapiens) + Glucokinase regulatory protein (Homo sapiens) (UniProt P35557+Q14397)
# T1 sequence (P35557 whole entry, looked up): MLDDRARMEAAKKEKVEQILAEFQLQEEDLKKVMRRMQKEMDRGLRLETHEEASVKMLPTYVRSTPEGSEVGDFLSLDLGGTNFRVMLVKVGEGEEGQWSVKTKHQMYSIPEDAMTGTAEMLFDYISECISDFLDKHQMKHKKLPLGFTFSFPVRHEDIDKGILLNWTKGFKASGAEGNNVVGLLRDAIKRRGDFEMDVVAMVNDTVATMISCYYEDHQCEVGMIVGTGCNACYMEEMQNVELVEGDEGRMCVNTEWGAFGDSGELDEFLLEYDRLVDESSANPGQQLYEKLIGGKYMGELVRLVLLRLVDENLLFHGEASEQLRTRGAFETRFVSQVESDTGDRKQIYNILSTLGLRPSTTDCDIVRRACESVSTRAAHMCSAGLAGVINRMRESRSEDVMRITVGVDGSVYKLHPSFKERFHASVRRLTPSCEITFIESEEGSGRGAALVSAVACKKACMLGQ
# T1 sequence (Q14397 whole entry, looked up): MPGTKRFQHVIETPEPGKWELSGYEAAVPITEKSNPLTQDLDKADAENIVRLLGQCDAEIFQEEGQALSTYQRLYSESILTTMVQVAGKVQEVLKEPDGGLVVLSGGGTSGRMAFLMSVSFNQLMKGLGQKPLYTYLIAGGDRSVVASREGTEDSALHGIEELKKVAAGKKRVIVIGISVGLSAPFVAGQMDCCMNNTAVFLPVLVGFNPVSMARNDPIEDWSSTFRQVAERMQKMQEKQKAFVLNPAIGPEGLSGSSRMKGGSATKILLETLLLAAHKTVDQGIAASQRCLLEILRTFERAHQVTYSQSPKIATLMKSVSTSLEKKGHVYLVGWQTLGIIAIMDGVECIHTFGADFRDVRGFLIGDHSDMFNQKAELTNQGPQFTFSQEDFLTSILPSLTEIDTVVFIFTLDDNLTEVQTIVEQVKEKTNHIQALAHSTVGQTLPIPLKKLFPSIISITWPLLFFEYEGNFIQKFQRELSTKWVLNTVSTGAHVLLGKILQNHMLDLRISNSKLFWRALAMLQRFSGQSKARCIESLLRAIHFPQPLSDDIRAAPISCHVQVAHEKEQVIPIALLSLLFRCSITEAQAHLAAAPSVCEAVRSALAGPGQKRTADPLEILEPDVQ
# Test: qHTS assay for inhibitors of recombinant human GCK-GKRP interaction: Diaphorase-coupled assay (AID 743205)
# Details: G6PDH/diaphorase resorufin fluorescence; series mostly up to 57.5 µM
# In short: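 Resorufin fluorescence (525/590 nm), read each minute over 30 min, reports GCK activity coupled via G6PDH and diaphorase. Reaction: 10 nM GST-GCK, 10 nM FLAG-GKRP, 5 mM glucose, 0.4 mM ATP, 0.15 mM NADP+, 0.1 mM resazurin.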
row,SMILES,outcome
1,C[C@]12CC[C@@H]3c4ccc(O)cc4C[C@@H](CCCCCCCCCS(=O)CCCC(F)(F)C(F)(F)F)[C@H]3[C@@H]1CC[C@@H]2O (stereo not given in full),inactive
2,CCCCNc1c(C(=O)OCC)c(C)nc2c1cnn2CC,inactive
3,O=c1[nH]c(=O)n([C@H]2C[C@H](O)[C@@H](CO)O2)cc1Br,inactive
4,COCC(=O)O[C@]1(CCN(C)CCCc2nc3ccccc3[nH]2)CCc2cc(F)ccc2[C@@H]1C(C)C,inactive
5,CN(C)CC[C@@H](c1ccc(Br)cc1)c1ccccn1,inactive
6,c1cc(CN2CCCCC2)cc(OCCCNc2nc3ccccc3s2)c1,inactive

# Molecular target: T1, Hexokinase-4 (Homo sapiens) + Glucokinase regulatory protein (Homo sapiens)
# Test: qHTS assay for inhibitors of recombinant human GCK-GKRP interaction: ADP-Glo assay (AID 743206)
# Details: ADP-Glo luminescence, 60 min, 0% = vehicle-only wells with enzyme present; series mostly up to 76.9 µM
# In short: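 GST-GCK and FLAG-GKRP (15 nM each in the dispensed mix, with 2 uM S6P) react with 0.4 mM ATP and 5 mM glucose (final) in Hepes pH 7.6 for 60 min at room temperature. ADP is measured by ADP-Glo luminescence.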
row,SMILES,outcome
1,C#CCN(C)CCCOc1ccc(Cl)cc1Cl,inactive
2,CN(C)CCCN1c2ccccc2Sc2ccc(C(F)(F)F)cc21,inactive
3,Nc1ncn([C@@H]2O[C@H](CO)[C@@H](O)[C@H]2O)c(=O)n1,inactive
4,CN(C)[C@@H]1C(=O)C(C(N)=O)=C(O)[C@@]2(O)C(=O)C3=C(O)c4c(O)ccc(Cl)c4[C@@H](O)[C@H]3C[C@@H]12,inactive
5,CC(C)COCC(CN(Cc1ccccc1)c1ccccc1)N1CCCC1 (stereo not given),inactive
6,CCN(CC)CCNC(=O)c1ccc(NC(C)=O)cc1,inactive
7,CCOC(=O)c1cnc2c(cnn2CC)c1NN=C(C)C,inactive
8,COC(=O)C1=C(C)NC(C)=C(C(=O)OC(C)(C)CN(C)CCC(c2ccccc2)c2ccccc2)C1c1cccc([N+](=O)[O-])c1 (stereo not given),inactive
9,CCc1c(C)[nH]c2c1C(=O)C(CN1CCOCC1)CC2 (stereo not given),inactive
10,NCCCNCCSP(=O)(O)O,inactive
11,CC(=O)Nc1nnc(S(N)(=O)=O)s1,inactive
12,NC/C=C/C(=O)O,inactive
13,O=C(CCNNC(=O)c1ccncc1)NCc1ccccc1,inactive
14,C[C@@H](O)[C@H]1C(=O)N2C(C(=O)O)=C(SCCN=CN)C[C@H]12,inactive
15,CC(=O)[C@@]1(O)CC[C@H]2[C@@H]3CCC4=CC(=O)CC[C@]4(C)[C@H]3CC[C@@]21C,inactive
16,CNC1(C)C2CCC(C2)C1(C)C (stereo not given),inactive
17,Cc1ccc(S(=O)(=O)NC(=O)NN2CCCCCC2)cc1,inactive

row,SMILES,outcome
1,CC(=O)OCC1=C(C(=O)O)N2C(=O)[C@@H](NC(=O)Cc3cccs3)[C@H]2SC1,inactive
2,CCN1CCC[C@H]1CNC(=O)c1c(O)c(Cl)cc(Cl)c1OC,inactive
3,C[C@H](CS)C(=O)N1CCC[C@H]1C(=O)O,inactive
4,CN=C(NC#N)NCCSCc1nc[nH]c1C,inactive
5,CCCNC(C)C(=O)Nc1ccccc1C (stereo not given),inactive
6,O=C(O)CN(CCN(CC(=O)O)CC(=O)O)CCN(CC(=O)O)CC(=O)O,inactive
7,COc1cc2c(cc1OC)-c1cc(=Nc3c(C)cc(C)cc3C)n(C)c(=O)n1CC2,inactive
8,C[N+](C)(C)CCCCCCCCCC[N+](C)(C)C,inactive
9,C=CCc1ccccc1OCC(O)CNC(C)C (stereo not given),inactive
10,CSc1ccc(C(=O)c2[nH]c(=O)[nH]c2C)cc1,inactive
11,OCCN1CCN(CC/C=C2/c3ccccc3Sc3ccc(C(F)(F)F)cc32)CC1,inactive
12,C[C@]12CC[C@@H]3c4ccc(O)cc4C[C@@H](CCCCCCCCCS(=O)CCCC(F)(F)C(F)(F)F)[C@H]3[C@@H]1CC[C@@H]2O (stereo not given in full),inactive
13,CCCCNc1c(C(=O)OCC)c(C)nc2c1cnn2CC,inactive
14,O=c1[nH]c(=O)n([C@H]2C[C@H](O)[C@@H](CO)O2)cc1Br,inactive
15,COCC(=O)O[C@]1(CCN(C)CCCc2nc3ccccc3[nH]2)CCc2cc(F)ccc2[C@@H]1C(C)C,inactive
16,CN(C)CC[C@@H](c1ccc(Br)cc1)c1ccccn1,inactive
17,c1cc(CN2CCCCC2)cc(OCCCNc2nc3ccccc3s2)c1,inactive
